Inconclusive results are not listed. Activity calls are given as the source filed them. The call rests on the fitted dose curve; in most records, active means well fitted cell-killing curve with a large enough effect; inconclusive means small, poorly fitted or top-dose-only effect, or effect the other way; inactive means flat fitted curve, though single readings scatter.
Experiments:
Assay in all cases: Primary qHTS to identify gynecologic anti-cancer compounds using libraries of approved drugs and bioactive compounds (AID 1345084); further: nearly all actives have a fitted effect of over 55% in size
C33A = conditions: Gynecologic cancer cell panel viability, ATPlite luminescence, 48 h; series mostly up to 57.5 µM
How it was run: (§1)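 Measured: luminescence after ATPlite addition (15 min, RT). Exposure: 48 h, 37 C, 5% CO2.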

CAOV3 = conditions: Gynecologic cancer cell panel viability, ATPlite luminescence, 48 h; series mostly up to 57.5 µM
How it was run: as §1

CASKI = conditions: Gynecologic cancer cell panel viability, ATPlite luminescence, 48 h; series mostly up to 57.5 µM
How it was run: as §1

Es-2 = conditions: Gynecologic cancer cell panel viability, ATPlite luminescence, 48 h; series mostly up to 57.5 µM
How it was run: as §1

HeLa = conditions: Gynecologic cancer cell panel viability, ATPlite luminescence, 48 h; series mostly up to 57.5 µM
How it was run: as §1

Hek293T = conditions: Gynecologic cancer cell panel viability, ATPlite luminescence, 48 h, control line for the selectivity index; series mostly up to 57.5 µM
How it was run: as §1

JEG-3 = conditions: Gynecologic cancer cell panel viability, ATPlite luminescence, 48 h; series mostly up to 57.5 µM
How it was run: as §1

OV90 = conditions: Gynecologic cancer cell panel viability, ATPlite luminescence, 48 h; series mostly up to 57.5 µM
How it was run: as §1

PA-1 = conditions: Gynecologic cancer cell panel viability, ATPlite luminescence, 48 h; series mostly up to 57.5 µM
How it was run: as §1

SKOV3 = conditions: Gynecologic cancer cell panel viability, ATPlite luminescence, 48 h; series mostly up to 57.5 µM
How it was run: as §1

Tov-21-G = conditions: Gynecologic cancer cell panel viability, ATPlite luminescence, 48 h; series mostly up to 57.5 µM
How it was run: as §1

Tov112D = conditions: Gynecologic cancer cell panel viability, ATPlite luminescence, 48 h; series mostly up to 57.5 µM
How it was run: as §1
On the % scale 0 is the no-effect control and ±100 the full control effect.

C=C1OC2CC(C(=O)O)C=CC2NC1=O (stereo unspecified)
inactive: Potency (C33A) | Potency (CAOV3) | Potency (CASKI) | Potency (Es-2) | Potency (HeLa) | Potency (Hek293T) | Potency (JEG-3) | Potency (OV90) | Potency (PA-1) | Potency (SKOV3) | Potency (Tov-21-G) | Potency (Tov112D)

COc1cc(C2Oc3c(OC)cc(CCCO)cc3C2CO)ccc1O[C@H]1O[C@H](C)[C@@H](O)[C@H](O)[C@@H]1O (stereo partly specified)
inactive: Potency (C33A) | Potency (CAOV3) | Potency (CASKI) | Potency (Es-2) | Potency (HeLa) | Potency (Hek293T) | Potency (JEG-3) | Potency (OV90) | Potency (PA-1) | Potency (SKOV3) | Potency (Tov-21-G) | Potency (Tov112D)

COC(=O)C1=COC(OC2OC(CO)C(O)C(O)C2O)C2C1C=CC2(O)CO (stereo unspecified)
inactive: Potency (C33A) | Potency (CAOV3) | Potency (CASKI) | Potency (Es-2) | Potency (HeLa) | Potency (Hek293T) | Potency (JEG-3) | Potency (OV90) | Potency (PA-1) | Potency (SKOV3) | Potency (Tov-21-G) | Potency (Tov112D)

C=CC1(C)C=C2C(=O)OC(=O)C3=C(CCCC3(C)C)C2(O)CC1 (stereo unspecified)
inactive: Potency (C33A) | Potency (CAOV3) | Potency (CASKI) | Potency (Es-2) | Potency (HeLa) | Potency (Hek293T) | Potency (JEG-3) | Potency (OV90) | Potency (PA-1) | Potency (SKOV3) | Potency (Tov-21-G) | Potency (Tov112D)

CCc1ccc(Cc2ccc3c(c2)[C@]2(OC3)O[C@H](CO)[C@@H](O)[C@H](O)[C@H]2O)cc1
inactive: Potency (C33A) | Potency (CAOV3) | Potency (CASKI) | Potency (Es-2) | Potency (HeLa) | Potency (Hek293T) | Potency (JEG-3) | Potency (OV90) | Potency (PA-1) | Potency (SKOV3) | Potency (Tov-21-G) | Potency (Tov112D)

O=[N+]([O-])c1cn2c(n1)OCC(OCc1ccc(OC(F)(F)F)cc1)C2 (stereo unspecified)
inactive: Potency (C33A) | Potency (CAOV3) | Potency (CASKI) | Potency (Es-2) | Potency (HeLa) | Potency (Hek293T) | Potency (JEG-3) | Potency (OV90) | Potency (PA-1) | Potency (SKOV3) | Potency (Tov-21-G) | Potency (Tov112D)

CC1(C)CC[C@]2(C(=O)OC3OC(CO)C(O)C(O)C3O)CC[C@]3(C)C(=CCC4[C@@]5(C)CC[C@H](OC6OC(C(=O)O)C(O)C(OC7OC(CO)C(O)C(O)C7O)C6O)C(C)(C)C5CC[C@]43C)C2C1 (stereo partly specified)
inactive: activity change, negative = cytotoxicity (C33A) 0.815% [at 11.6 µM] | activity change, negative = cytotoxicity (CAOV3) -9.9% [at 11.6 µM] | activity change, negative = cytotoxicity (CASKI) 5.34% [at 11.6 µM] | activity change, negative = cytotoxicity (Es-2) -1.41% [at 11.6 µM] | activity change, negative = cytotoxicity (HeLa) 2% [at 11.6 µM] | activity change, negative = cytotoxicity (Hek293T) 0.993% [at 11.6 µM] | activity change, negative = cytotoxicity (JEG-3) 1.51% [at 11.6 µM] | activity change, negative = cytotoxicity (OV90) 9.69% [at 11.6 µM] | activity change, negative = cytotoxicity (PA-1) 4.28% [at 11.6 µM] | activity change, negative = cytotoxicity (SKOV3) -1.26% [at 11.6 µM] | activity change, negative = cytotoxicity (Tov-21-G) -2.48% [at 11.6 µM] | activity change, negative = cytotoxicity (Tov112D) 6.25% [at 11.6 µM]

O=C(OCC1=CC(O)C2C=CO[C@@H](O[C@@H]3O[C@H](CO)[C@@H](O)[C@H](O)[C@H]3O)C12)c1ccccc1 (stereo partly specified)
inactive: Potency (C33A) | Potency (CAOV3) | Potency (CASKI) | Potency (Es-2) | Potency (HeLa) | Potency (Hek293T) | Potency (JEG-3) | Potency (OV90) | Potency (PA-1) | Potency (SKOV3) | Potency (Tov-21-G) | Potency (Tov112D)

CCc1c(-c2ccccc2)c(-c2ccccc2)nn1-c1ccccc1-c1cccc(OCC(=O)O)c1
inactive: Potency (C33A) | Potency (CAOV3) | Potency (CASKI) | Potency (Es-2) | Potency (HeLa) | Potency (Hek293T) | Potency (JEG-3) | Potency (OV90) | Potency (PA-1) | Potency (SKOV3) | Potency (Tov-21-G) | Potency (Tov112D)

CC1(C(=O)O)CCCC2(C)C3=CCC4CC3(CCC12)CC4CO (stereo unspecified)
inactive: Potency (C33A) | Potency (CAOV3) | Potency (CASKI) | Potency (Es-2) | Potency (HeLa) | Potency (Hek293T) | Potency (JEG-3) | Potency (OV90) | Potency (PA-1) | Potency (SKOV3) | Potency (Tov-21-G) | Potency (Tov112D)

CC1C(OC(=O)c2ccccc2)C(O)C2C(C(=O)O)=COC(OC3OC(CO)C(O)C(O)C3O)C12 (stereo unspecified)
inactive: Potency (C33A) | Potency (CAOV3) | Potency (CASKI) | Potency (Es-2) | Potency (HeLa) | Potency (Hek293T) | Potency (JEG-3) | Potency (OV90) | Potency (PA-1) | Potency (SKOV3) | Potency (Tov-21-G) | Potency (Tov112D)

OCc1ccc(O[C@@H]2O[C@H](CO)[C@@H](O)[C@H](O)[C@H]2O)cc1
inactive: Potency (C33A) | Potency (CAOV3) | Potency (CASKI) | Potency (Es-2) | Potency (HeLa) | Potency (Hek293T) | Potency (JEG-3) | Potency (OV90) | Potency (PA-1) | Potency (SKOV3) | Potency (Tov-21-G) | Potency (Tov112D)

C[C@@H](O)[C@H](NC(=O)c1ccc(C#Cc2ccc(CN3CCOCC3)cc2)cc1)C(=O)NO
inactive: Potency (C33A) | Potency (CAOV3) | Potency (CASKI) | Potency (Es-2) | Potency (HeLa) | Potency (Hek293T) | Potency (JEG-3) | Potency (OV90) | Potency (PA-1) | Potency (SKOV3) | Potency (Tov-21-G) | Potency (Tov112D)

From PubChem BioAssay (NCATS)
